# Test results: article PMC12136788
# Positions count from the first letter of the chain named. Over roughly 5,800 sequences, “enrichment r” has its median near 0.68; the highest 2% begin near 11. The sample holds the highest values, similar sequences and a random draw of the others, so the mix is not that of the screen.
# T1: UNK ZnF1-6 (called full-length) (human, UniProt Q9C0B0 30-357)
# T1 sequence: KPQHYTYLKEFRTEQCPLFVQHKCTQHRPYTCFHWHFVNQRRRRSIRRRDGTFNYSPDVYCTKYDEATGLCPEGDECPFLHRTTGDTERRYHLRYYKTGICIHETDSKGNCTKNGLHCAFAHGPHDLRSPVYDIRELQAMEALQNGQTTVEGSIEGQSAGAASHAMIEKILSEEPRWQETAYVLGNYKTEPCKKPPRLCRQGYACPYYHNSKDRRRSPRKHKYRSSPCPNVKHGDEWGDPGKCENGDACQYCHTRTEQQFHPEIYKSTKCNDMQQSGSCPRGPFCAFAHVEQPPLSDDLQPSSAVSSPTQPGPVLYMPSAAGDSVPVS
# B1: chr4:150908776:150908877:-|CDS|ENSG00000198589|msi1|FALSE|bound_elsewhere (ssRNA)
# RNA: GGGAGUUCUACAGUCCGACGAUCGUUGAUUUGUACUUAGAUUCUCUUUGUGGCAUACUAUUUAACUGUUUUUAAUUAAUUCUUAGGGUACAUUUAAAUUCAAAGCAGAAAGCGACCUUUUCCUUGCUGAGCAUCACAAACUUUCAACAGAGGAUUGAGCAUCA
# B2: chr2:150470103:150470218:-|CDS|ENSG00000115963|unk|total|mutant (ssRNA)
# RNA: GGGAGUUCUACAGUCCGACGAUCAUGGCCAAACAGAUUGGAGCAGCUACUUAUAUCGAAUGCUCAGCUUUACAGUCGGAAAACCGCGUCAGAGACAUUUUUCACGUUGCCACCUUGGCAUGUGUAAAUAAGACAAAUAAAAACCAACAGAGGAUUGAGCAUCA
# B3: chr3:120396629:120396730:-|3pUTR|ENSG00000163430|msi1|FALSE|unique (ssRNA)
# RNA: GGGAGUUCUACAGUCCGACGAUCGCCUUCAUUUCUAGGAGUGCUUUAAGAGAAACUGUAAAUGGUGCUCUGGGGCUGGAGGCUAGUAAGGAAACUGCAUCACGAUUGAAAGAGGAACAGACCCAAAUCUGAACCUCUUUUGAGCAACAGAGGAUUGAGCAUCA
# B4: chr14:100883672:100883793:-|CDS|ENSG00000254656|unk|FALSE|unique (ssRNA)
# RNA: GGGAGUUCUACAGUCCGACGAUCUCUAUUCCGGGUCCCUCAGCCGGAUUCCCUAGACAGUCUGAUUGUGCUCAUCCUGCAAAUAGAAGAGAAGCUGGCAGAGAGAAGAGCUAUGCUCAGGCUGCCCCCCGAGGCCCGCCCCCGCAACAGAGGAUUGAGCAUCA
# B5: chr8:23842440:23842541:-|3pUTR|ENSG00000159167|msi1|total|mutant (ssRNA)
# RNA: GGGAGUUCUACAGUCCGACGAUCCCAAUGCGACAAGCCGUUCAUGAGUAUUCCCCGCAAAUUUCUCUCUUUCUUCAGUUCAGCCGAUUUCCUUUUUUCUUUUCUUUUUUUUUUUUUUUUUUUUUGGCUGUGACCUCUUCAAACCAACAGAGGAUUGAGCAUCA
# B6: chr8:23842440:23842541:-|3pUTR|ENSG00000159167|msi1|FALSE|unique (ssRNA)
# RNA: B5 RNA with C37U, C38A, C54U, C55A, C83U, C84A
# B7: ENSG00000103657:stop:overlap|stop_codon|ENSG00000103657|stop_codon|NA|stop_codon (ssRNA)
# RNA: GGGAGUUCUACAGUCCGACGAUCAGUUUUCUGUUGCUUUGACCAAAGAUGGUCAUGUGUAUACCUUUGGUCAAGGUGGUGAGUAGUCACUAUGACCUCCUUUCAGUAUAGAUAAUUUUCCACUUCUCUUUCAUGUGCUUUAUUCAACAGAGGAUUGAGCAUCA
# B8: chr19:582815:582998:+|CDS_3pUTR|ENSG00000172270|msi1_unk|total|mutant (ssRNA)
# RNA: GGGAGUUCUACAGUCCGACGAUCUCAUACACUUCCUUCUUUUUUAAAAAAGUUGGGUUUUCUCCAUUCAGGAUUCUGUUCCUCCGGUUUUUUUCCUUCUGAAGUGUUUCACGAGAGCCCGGGAGCUGCUGCCCUGCGGCCCCGCAACAGAGGAUUGAGCAUCA
# B9: ENSG00000165868:stop:overlap|stop_codon|ENSG00000165868|stop_codon|NA|stop_codon (ssRNA)
# RNA: GGGAGUUCUACAGUCCGACGAUCAGCAGCCGGCCAAGCAGUUCAUGAGACAAGCUGCCUACCAGGCGGACCCUAUGGAUCUUUAGGAGUAGAUUAUGAGUUCGAAAAACUUCUGUAUAAAAUAUUUGGAGAGGAUUUUAUUGACAACAGAGGAUUGAGCAUCA
# B10: ENSG00000124766:be:win_601|CDS|ENSG00000124766|bound_else_gene|NA|bound_elsewhere_windowed (ssRNA)
# RNA: GGGAGUUCUACAGUCCGACGAUCUCCAAAGUGGCGGGCGGCGCGGGCGGUGGGGUUAGCAAACCGCACGCCAAGCUCAUCCUGGCAGGCGGCGGCGGCGGCGGGAAAGCAGCGGCUGCCGCCGCCGCCUCCUUCGCCGCCGAACAACAGAGGAUUGAGCAUCA
# B11: ENSG00000136451:be:win_2551|3pUTR|ENSG00000136451|bound_else_gene|NA|bound_elsewhere_windowed (ssRNA)
# RNA: GGGAGUUCUACAGUCCGACGAUCUCACUAGAGUUUAUGUCUUAUAUUAAAUUGUAUACAGUUUUUAUUCUAACCACUAACUAGGUAGUGUAUGCCCCUUCAGAACAUGCAGAGUGUAUCUUUUUUUAAAUUUCUCCUUCCGUUCAACAGAGGAUUGAGCAUCA
# B12: ENSG00000136451:be:win_2501|3pUTR|ENSG00000136451|bound_else_gene|NA|bound_elsewhere_windowed (ssRNA)
# RNA: GGGAGUUCUACAGUCCGACGAUCUCCCAAUCAGAGCCUGUUGAUAUUACAACAGGGACAGAUGUGUUAGUUGCUCACUAGAGUUUAUGUCUUAUAUUAAAUUGUAUACAGUUUUUAUUCUAACCACUAACUAGGUAGUGUAUGCAACAGAGGAUUGAGCAUCA
# B13: chr3:160434497:160434598:+|3pUTR|ENSG00000113810|msi1|FALSE|bound_elsewhere (ssRNA)
# RNA: GGGAGUUCUACAGUCCGACGAUCUUUAUGAUAGGUUUAUCCGGGUACUAAAUGCAUUUCAACUUGAUAGUUUCAACUUAUGAUAGGUUUACCAGGAUGUAGUCCCACUGUUGAGGAGCAUCUAUUUAGGGGUUAAUUACUUUACAACAGAGGAUUGAGCAUCA
# B14: chr2:48379045:48379146:+|3pUTR|ENSG00000170802|unk|FALSE|unique (ssRNA)
# RNA: GGGAGUUCUACAGUCCGACGAUCCCUUAUCCUCUUUUCUGAUGUAGCAUAAAAAUUGUCCCGGUUUGAGUUAUAACUGCCAGUAGAUGACCAGUCACAAGUGAACCACUUCUCAGUUGCCAAUCUUUGCUCAUAUUAAAAACACAACAGAGGAUUGAGCAUCA
# B15: chr7:6403584:6403671:+|3pUTR|ENSG00000136238|msi1_unk|FALSE|overlapping (ssRNA)
# RNA: GGGAGUUCUACAGUCCGACGAUCUUUUCUAGUAACUAGGUGUAAAAAUCAUGUGUUGCAGCUUUAUAGUUUUUAAAAUAUUUUAGAUAAUUCUUAAACUAUGAACCUUCUUAACAUCACUGUCUUGCCAGAUUACCGACACUGCAACAGAGGAUUGAGCAUCA
# B16: chr12:76028505:76028606:-|3pUTR|ENSG00000139289|msi1|FALSE|unique (ssRNA)
# RNA: GGGAGUUCUACAGUCCGACGAUCAAGUCUUGGUCAGUAUUUUUCCAGCAUUUAAAUUGAAACGGUCAGUAUUAGACCACUGCUAGGUUAUGUAGUCAAGAAAUAAAAAUAGAAUUACAUGCUACAGAUGUCUUUAUUCUCCUUCAACAGAGGAUUGAGCAUCA
# Target: T1, UNK ZnF1-6 (called full-length)
# Test: nsRBNS (natural sequence RNA bind-n-seq); RBNS binding buffer (assumed for nsRBNS): 25 mM Tris pH 7.5, 150 mM KCl, 3 mM MgCl2, 0.01% Triton X-100, 500 ug/ml BSA, 20 U/ml SUPERase-In, 4 C; UNK is unkempt and MSI1 is Musashi-1; names of the RNAs are library labels; protein concentration not given here; high values mean tight binding
row,Binder,binding signal
1,B1,3.69 enrichment R
2,B2,0.384 enrichment R
3,B3,0.489 enrichment R
4,B4,0.977 enrichment R
5,B5,3.66 enrichment R
6,B6,28.9 enrichment R
7,B7,0.846 enrichment R
8,B8,0.504 enrichment R
9,B9,0.728 enrichment R
10,B10,0.449 enrichment R
11,B11,11.6 enrichment R
12,B12,12.3 enrichment R
13,B13,2.3 enrichment R
14,B14,0.685 enrichment R
15,B15,3.16 enrichment R
16,B16,0.83 enrichment R
